# Bioassay records (PubChem BioAssay)
# Compounds with a hit are over-represented: about 6.2% of the library has one in this group of screens.
# KB-V1 MDR tox – kills drug-selected multidrug resistant KB-V1 cells. KB-V1 MDR cells viability, CellTiter-Glo, 72 h. Potency, µM (doses to about 46.1 µM), actives largely listed as cytotoxic. 400,000 compounds, 3.4% hits. AID 1347076; also: nearly all actives have a fitted effect of over 60% in size
#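 Drug-selected KB-V1 cells, grown in DMEM lacking phenol red with 10% FBS, receive compound titrations; after three days at 37 degrees C, surviving cell ATP is quantified by CellTiter-Glo luminescence and responses normalized and curve-fitted.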
# ATXN2 expr inh – ATXN2 expression inhibition; 360,000 compounds, 0.72% hits; AID 1745845; Potency, µM (titrated, usually from 57 µM), usual class: inhibitors; HEK-293 ATXN2-luciferase reporter, luminescence, 24 h; also: nearly all actives have a fitted effect of over 55% in size
#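 qHTS (up to 57 uM final) was run with 24 h compound exposure of reporter cells at 37 °C. Each well was multiplexed: SteadyGlo luminescence measured ATXN2-luciferase expression after a fluorogenic Gly-Phe-AFC viability readout (25 uM final).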
# S2 tox – reduces viability in counter-screen for ATXN expression inhibitors. S2 cells (HEK-293 line with an ATXN2-luciferase reporter) viability, CellTiter-Fluor protease fluorescence, 24 h. Potency, µM (highest dose often 56.7 µM), most hits filed as cytotoxic. 400,000 compounds, 0.49% hits; also: nearly all actives have a fitted effect of over 40% in size
# KB-3-1 cytotox – KB-3-1 parental cell cytotoxicity; KB-3-1 viability, CellTiter-Glo ATP luminescence, 72 h; Potency, µM (doses to about 46.1 µM), usual class: cytotoxic; 400,000 compounds, 1.4% hits; also: nearly all actives have a fitted effect of over 60% in size
#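 Cells are dispensed, compounds pinned in, plates held at 37 °C for 72 h, then CellTiter-Glo is added and luminescence read after 10 minutes. Cell line: parental KB-3-1 in phenol-red-free DMEM, 10% FBS.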
# HT1080 IDH1KD tx – kills HT-1080 cells with IDH1 knockdown; HT-1080 IDH1 knockdown viability, ATP luminescence, 48 h; Potency, µM (highest dose often 46.1 µM), hits mostly cytotoxic; 360,000 compounds, 2% hits; AID 686971
#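 Knockdown cells (IDH1KD HT-1080) received compounds 2 h after plating at 750 cells/well and were kept 48 h at 37 °C in 5% FBS RPMI. A CellTiter-Glo luminescence read gave % activity for curve fitting.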
# HT1080-NT tox – kills 2HG-producing HT-1080-NT fibrosarcoma cells. Potency, µM (top dose mostly 46.1 µM), hits mostly cytotoxic. HT-1080-NT fibrosarcoma viability, CellTiter-Glo ATP luminescence, 48 h. AID 686970. 360,000 compounds, 1.6% hits;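 also: NT is the 2HG producing partner of a matched IDH1 knockdown line; nearly all actives have a fitted effect of over 55% in size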
#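 Luminescent CellTiter-Glo readout after 48 hours of compound exposure at 37 degrees C defined viability of HT-1080-NT cells. Activity was normalized to DMSO wells and cell-free media wells; concentration-response curves were fitted and assigned curve classes.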
# A number is an active result; – = inactive; ? = inconclusive; · = no result given; ! = not confirmed by another sample; [ ] = another dose, or the depositor's remark. Calls follow the shape of the dose curve; as a rule, active = well fitted curve in the direction sought with a large enough effect; inconclusive = small, poorly fitted or top-dose-only effect, or another doubt; inactive = no such curve, though single readings can be large; an effect the other way counts as inactive or inconclusive.
SMILES,KB-V1 MDR tox,ATXN2 expr inh,S2 tox,KB-3-1 cytotox,HT1080 IDH1KD tx,HT1080-NT tox
O=C(NCCc1ccc2c(c1)OCCO2)c1cc(S(=O)(=O)N2CCCC2)ccc1Br,21µM,–,–,?,–,–
CC(C)c1cc2c(cc1S(=O)(=O)O)[C@@]1(C)CCC[C@@](C)(C(=O)O)[C@@H]1CC2,·,–,–,·,·,·
O=C(c1ccccc1C(=O)N1CCN(c2ccc(F)cc2)CC1)N1CCN(c2ccc(F)cc2)CC1,9.2µM,–,–,–,–,–
COc1cc(Cl)c(C)cc1NC(=O)c1cnc(N2CCCCC2)c2ccccc12,–,·,·,–,·,·
Cc1ccc(Nc2nc(NCC3CC3)nc3ccsc23)c(C)c1,?,?,·,20.6µM,6.51µM,11.6µM
O=C(O)c1cccc(COc2ccc(CO)cc2Cl)c1,–,0.28µM,–,–,–,–
CCN(C1CCCCC1)S(=O)(=O)c1ccc(S(=O)(=O)N(CC(=O)Nc2ccccc2)C2CC2)cc1,6.5µM,–,–,–,–,–
CCNCc1cc(Cl)c(OCc2ccccc2)c(OCC)c1,–,?,–,–,?,16µM
O=C1CCCc2c1[nH]c1ccc(CN3CCCCC3)cc21,?,–,–,–,10µM,?
Cc1c(C(=O)NCC2(N3CCCCC3)CCCC2)cnn1-c1nccc(-c2ccccc2F)n1,·,·,–,·,·,·
CCOC(=O)C1CCCN(C(=O)CNS(=O)(=O)c2ccc(Br)s2)C1 (centres undefined),21µM,–,–,–,–,–
CCN(C(=O)CSc1nc2scc(-c3ccccc3)c2c(=O)n1C)C1CCS(=O)(=O)C1 (centres undefined),–,–,–,–,–,–[9.24 µM]
Cc1cc(Nc2ccccc2C(=O)O)ccc1Cl,·,·,–,·,·,·
O=C(NCc1cccc(C(F)(F)F)c1)C1CC(c2ccccc2C(F)(F)F)=NO1 (centres undefined),?,–,?,?,25.9µM,?
CC(C)C[C@H]1CN([C@@H](CC(C)C)CN2CCCC2CN2C(=S)NC[C@@H]2Cc2ccccc2)C(=S)N1CC1CCCCC1 (some centres undefined),?,–,–,–,16.4µM,–
CNC(=O)c1ccc(C)c(-n2c(C)cc(OCc3ccc(F)cc3F)c(Br)c2=O)c1,·,–,·,·,·,·
COc1cc(C(=O)NCC(=O)N/N=C(/C)c2ccc3c(c2)CCCC3)cc(OC)c1OC,–,–[11.3 µM],–,–,–,–
Cc1ccccc1OCC(=O)OCc1cc(=O)n2nc(C3CCCCC3)sc2n1,–,–,–,–,·,·
N#Cc1c2c(c(Cl)n3c1nc1ccccc13)CCCC2,–,·,·,–,·,·
CSc1ccc(CNC(=O)Cc2ccc(NC(=O)C3=C(C)OCCS3)cc2)cc1,?,·,–,5.8µM,16µM,?
O=C(CSc1n[nH]c(-c2ccccc2)n1)NCCCc1ccccc1,–,·,·,–,·,·
CC(C)(C)NNC(=S)Nc1cccc(C(F)(F)F)c1,–,?,–,–,10.3µM,–
CCCc1n[nH]c(=O)c2c1nnn2Cc1ccccc1,–,–,–,–,–,–
COc1cc(-c2noc(C)c2C#Cc2ccsc2)cc(OC)c1OC,3.3µM!,–,–,?,0.52µM,?
N=c1sccn1CC(=O)Nc1cc(Cl)ccc1Oc1ccccc1,?,?,?,–,?,16µM
SMILES,KB-V1 MDR tox,ATXN2 expr inh,S2 tox,KB-3-1 cytotox,HT1080 IDH1KD tx,HT1080-NT tox
Cc1ccc(NC(=O)C(Cc2ccccc2)NS(=O)(=O)c2cccc3nsnc23)c(C)c1 (centres undefined),?,–,–,–,·,·
CCC(C(=O)N1CCN(c2cc(Cl)ccc2C)CC1)n1nc(C)n2c(cc3occc32)c1=O (centres undefined),10µM,?,?,10µM,·,·
CN(C)S(=O)(=O)N1CCc2ccc(NC(=O)c3ccc(C(F)(F)F)cc3)cc2C1,?,–,–,?,?,16µM
Cc1ccc(Cl)cc1N1CCN(C(=O)c2cc3c(-c4ccccc4F)nn(C)c3s2)CC1,–,–,?,–,·,·
COc1ccc(C(=O)CN2C(=O)C(C)(C)Oc3ccc(C(=O)N4CCCCCC4)cc32)cc1,18µM,–,–,–,–,–
COc1ccc(/C(N)=N/OC(=O)Cc2ccc(OC)c(OC)c2)cc1,8.2µM,–,–,?,–,?
CCn1c(=O)cc(SCC(=O)NCc2ccc(Cl)cc2)c2ccccc21,–,–,–,–,·,·
COc1cc(OC)cc(C(=O)N2CCN(Cc3ccccc3C(F)(F)F)CC2)c1,15µM,–,–,–,–,–
Cc1c(C(=O)NCc2ccc3c(c2)OCO3)sc(=O)n1Cc1ccc(S(=O)(=O)N(C)C)cc1,2.9µM,–,–,?,?,–
CN(C)CC/C=C1/c2ccccc2Sc2c(O)cc(Cl)cc21,15µM,–,?,?,23µM,?
CN(c1ccccc1)S(=O)(=O)c1cccc(NC(=O)CSc2nncs2)c1,4.1µM,–,–,?,–,–
CC(C)C(N)c1csc(NC(=O)Nc2cccc(Cl)c2)n1 (centres undefined),–,?,?,–,?,23µM
O=C(Nc1ccc(Cl)cc1)N1CCc2ccccc2C1,–,–,–,–,?,–
CSc1ccc(S(=O)(=O)Nc2ccc3c(c2)NC(=O)CC3)cc1,–,–,–,–,16µM,–
Cc1ccc(NC(=S)N(CCN(C)C)Cc2cc3cc(C)ccc3[nH]c2=O)cc1,23.1µM,–,–,–,–,–
c1ccc(-c2cn3c(n2)-c2ccccc2C3)cc1,10µM,–,?,?,?,?
Cc1ncc(CO)c(/C=N/NC(=S)Nc2ccc(F)cc2)c1O,–,?,–,?,?,–
Cc1nc(C)c(C(=O)NCCC(c2ccccc2)c2ccccc2)o1,8.2µM,–,–,?,–,–
CCN(c1ccccc1)S(=O)(=O)c1ccc(Cl)c(NC(=O)COC(=O)C2CC2C)c1 (centres undefined),–,–,–,–,–,–
O=S(=O)(c1cccc(Br)c1)N1CCN(c2nc(-c3cccs3)nc3ccccc23)CC1,–,·,·,–,·,·
CCCNC(=O)c1c(NC(=O)c2ccccc2)sc2c1CCC(C(C)(C)C)C2 (centres undefined),–,–,–,–,·,·
Brc1ccc(CSc2ccc3nnc(-c4ccccn4)n3n2)cc1,14.6µM,–,–,–,–,–
O=C(CNc1cc(S(=O)(=O)N2CCCC2)ccc1OCC(F)(F)F)Nc1cccc(C(F)(F)F)c1,9.2µM,–,–,21µM,–,–
Cc1cccc(N2CCN(C(=O)Cc3ccc(-n4c(=O)[nH]c5ccsc5c4=O)cc3)CC2)c1C,15µM,–,–,–,–,–
